Source: PubChem BioAssay (NCI)
The panel holds about 79,000 compounds, 15% with a hit somewhere; the sample as a whole holds those more often. Activity calls are given as the source filed them. Cut-off read from the data, not from the text of the source: active = growth inhibition above about 70%; inactive = the rest.

What was measured:
[1] = NCI Yeast Anticancer Drug Screen. Data for the rad52 strain (AID 147);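 note: 0% = growth of vehicle-treated control cultures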; conditions: S. cerevisiae rad52 mutant growth inhibition, stronger effect = higher value
Summary of the method: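 DNA repair-defective yeast; compound exposure; growth scored against vehicle controls.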

[2] = NCI Yeast Anticancer Drug Screen. Data for the wt1 strain (AID 149);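 note: 0% = growth of vehicle-treated wt1 cultures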; conditions: S. cerevisiae wt1 strain (SPY 50644) growth inhibition, stronger effect = higher value
Summary of the method: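 The wt1 strain was treated with compounds, and growth was compared with vehicle-treated cultures to give inhibition.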

[3] = NCI Yeast Anticancer Drug Screen. Data for the rad50EPP+ strain (AID 151);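 note: 0% = growth of vehicle-treated control cultures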; conditions: S. cerevisiae rad50 mutant strain, stronger effect = higher value
Summary of the method: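 rad50EPP+ yeast treated with test compounds. Readout: growth vs vehicle control.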

[4] = NCI Yeast Anticancer Drug Screen. Data for the mgt1 strain (AID 153); conditions: S. cerevisiae mgt1 mutant growth inhibition, stronger effect = higher value
Summary of the method: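 Growth inhibition relative to vehicle controls was scored for the mgt1 yeast strain after compound exposure.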

[5] = NCI Yeast Anticancer Drug Screen. Data for the rad50 strain (AID 155);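 note: 0% = growth of vehicle-only cultures of the same strain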; conditions: S. cerevisiae rad50 strain growth inhibition, stronger effect = higher value
Summary of the method: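 Cells are treated with compound, grown, and their growth is then scored against vehicle-only cultures of the same repair-deficient yeast strain.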

[6] = NCI Yeast Anticancer Drug Screen. Data for the mec2-1 strain (AID 157); conditions: S. cerevisiae mec2-1 strain, stronger effect = higher value
Summary of the method: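 Growth inhibition is read against vehicle-treated controls after compound exposure of the mec2-1 yeast strain, which is defective in DNA damage repair or cell cycle control.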

[7] = NCI Yeast Anticancer Drug Screen. Data for the rad14 strain (AID 159);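 note: 0% = growth of vehicle-treated control cultures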; conditions: S. cerevisiae rad14 strain growth inhibition, stronger effect = higher value
Summary of the method: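 Readout: yeast growth inhibition, referenced to vehicle-only cultures. Strain bears a defined alteration in DNA damage repair.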

[8] = NCI Yeast Anticancer Drug Screen. Data for the sgs1 mgt1 strain (AID 161);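 note: 0% = growth of cultures given vehicle only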; conditions: S. cerevisiae sgs1 mgt1 strain, stronger effect = higher value
Summary of the method: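 Yeast cells carrying a defined DNA-repair defect were exposed to test compounds. Growth inhibition was measured relative to vehicle-treated controls.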

[9] = NCI Yeast Anticancer Drug Screen. Data for the CLN2oe strain (AID 163);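 note: 0% = growth of vehicle-only control cultures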; conditions: S. cerevisiae CLN2oe strain, stronger effect = higher value
Summary of the method: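 Compound-treated yeast; growth vs vehicle ctrl = % inhibition. Genetically altered strain (cell-cycle control).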

[10] = NCI Yeast Anticancer Drug Screen. Data for the cln2 rad14 strain (AID 165);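 note: 0% = growth equal to vehicle treated cultures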; conditions: S. cerevisiae cln2 rad14 strain, stronger effect = higher value
Summary of the method: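 Growth inhibition, relative to vehicle-treated controls, is the read-out. The test organism is a yeast strain with defined genetic alterations, cln2 rad14.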

[11] = NCI Yeast Anticancer Drug Screen. Data for the bub3 strain (AID 167); conditions: S. cerevisiae bub3 mutant strain, stronger effect = higher value
Summary of the method: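 Part of a panel of yeast mutants defective in DNA damage repair or cell cycle regulation. Each strain is grown with compound, and inhibition is calculated relative to solvent-treated cultures.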

[12] = NCI Yeast Anticancer Drug Screen. Data for the wt2 strain (AID 169);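 note: 0% = growth of vehicle-treated yeast cultures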; conditions: S. cerevisiae wt2 strain growth inhibition, stronger effect = higher value
Summary of the method: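 Compound exposure of yeast; growth compared with vehicle controls; inhibition reported.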

[13] = NCI Yeast Anticancer Drug Screen. Data for the mlh1 strain (AID 171);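 note: 0% = growth of vehicle-treated control cultures of the same strain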; conditions: S. cerevisiae mlh1 strain growth inhibition, stronger effect = higher value
Summary of the method: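 Compounds are applied to a genetically altered yeast strain, and its growth is compared with that of vehicle-treated cultures to give percent inhibition.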

[14] = NCI Yeast Anticancer Drug Screen. Data for the sgs1 strain (AID 173);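 note: 0% = growth of vehicle-only control cultures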; conditions: S. cerevisiae sgs1 mutant, stronger effect = higher value
Summary of the method: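 Compounds applied to genetically altered yeast; growth compared with vehicle-treated cultures to give % inhibition.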

[15] = NCI Yeast Anticancer Drug Screen. Data for the rad18 strain (AID 177); conditions: S. cerevisiae rad18 mutant growth inhibition, stronger effect = higher value
Summary of the method: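 Compounds are applied to a repair-deficient yeast strain, and growth is compared with that of vehicle-treated cultures to give percent inhibition.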

[16] = NCI Yeast Anticancer Drug Screen. Data for the mlh1 rad18 strain (AID 175); conditions: S. cerevisiae mlh1 rad18 strain growth inhibition, stronger effect = higher value
Summary of the method: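 Cells of a genetically altered yeast strain, deficient in DNA damage repair, were treated with compound. Their growth was then compared with that of vehicle-treated cultures to give inhibition.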

[17] = at 5.0 µM (retest, dose inferred, filed as 0.5)
[18] = at 50.0 µM (retest, dose inferred, filed as 5.0)

Measured: growth inhibition

Cc1cc(Cl)ccc1NC(=O)/C(Cl)=C1/Sc2ccccc2NC1=O
inactive: [1]; at 1.2 µM -3% | [1]; at 3.7 µM -3% | [1]; at 11.0 µM -2% | [1]; at 33.0 µM 0% | [1]; at 100.0 µM 27% | [2]; at 1.2 µM -1% | [2]; at 3.7 µM -3% | [2]; at 11.0 µM -4% | [2]; at 33.0 µM -41% | [2]; at 100.0 µM 3% | [3]; at 1.2 µM 1% | [3]; at 3.7 µM 4% | [3]; at 11.0 µM 7% | [3]; at 33.0 µM 8% | [3]; at 100.0 µM 2% | [4]; at 1.2 µM -2% | [4]; at 3.7 µM -1% | [4]; at 11.0 µM -3% | [4]; at 33.0 µM -5% | [4]; at 100.0 µM -2% | [5]; at 1.2 µM 2% | [5]; at 3.7 µM 24% | [5]; [17] 47% | [5]; at 11.0 µM 29% | [5]; at 33.0 µM 3% | [5]; at 100.0 µM 24% | [6]; at 1.2 µM -1% | [6]; at 3.7 µM -5% | [6]; [17] 24% | [6]; at 11.0 µM -6% | [6]; at 33.0 µM -5% | [6]; [18] 62% | [6]; at 50.0 µM 56.9% | [6]; at 100.0 µM 16% | [7]; at 1.2 µM 1% | [7]; at 3.7 µM 4% | [7]; at 11.0 µM 5% | [7]; at 33.0 µM 4% | [7]; at 100.0 µM 2% | [8]; [17] 36% | [8]; at 50.0 µM 68.5% | [9]; at 1.2 µM -8% | [9]; at 3.7 µM -1% | [9]; at 11.0 µM -6% | [9]; at 33.0 µM -7% | [9]; at 100.0 µM -14% | [10]; [17] 23% | [10]; [18] 57% | [10]; at 50.0 µM -5.3% | [11]; at 1.2 µM -2% | [11]; at 3.7 µM -2% | [11]; [17] 35% | [11]; at 11.0 µM -3% | [11]; at 33.0 µM -4% | [11]; at 50.0 µM 20.2% | [11]; at 100.0 µM 7% | [12]; at 1.2 µM -2% | [12]; at 3.7 µM 7% | [12]; at 11.0 µM -2% | [12]; at 33.0 µM -2% | [12]; at 100.0 µM 2% | [13]; at 1.2 µM -1% | [13]; at 3.7 µM -3% | [13]; at 11.0 µM -3% | [13]; at 33.0 µM -5% | [13]; at 100.0 µM 0% | [14]; at 1.2 µM -1% | [14]; at 3.7 µM 2% | [14]; at 11.0 µM 4% | [14]; at 33.0 µM 7% | [14]; at 100.0 µM 31% | [15]; at 1.2 µM 0% | [15]; at 3.7 µM 3% | [15]; at 11.0 µM 4% | [15]; at 33.0 µM 6% | [15]; at 100.0 µM 45%
active: [5]; [18] 82% | [5]; at 50.0 µM 72% | [8]; [18] 91% | [11]; [18] 91%

O=S(=O)(c1cc(Cl)ccc1O)c1cc(Cl)ccc1O
inactive: [1]; at 1.2 µM 24% | [2]; at 1.2 µM 1% | [3]; at 1.2 µM -1% | [3]; at 3.7 µM 5% | [3]; at 11.0 µM 12% | [3]; at 33.0 µM 14% | [3]; at 100.0 µM 45% | [4]; at 1.2 µM 15% | [5]; at 1.2 µM 27% | [5]; [17] 52% | [6]; at 1.2 µM 30% | [6]; [17] 35% | [7]; at 1.2 µM 9% | [9]; at 1.2 µM 23% | [10]; [17] 23% | [11]; at 1.2 µM 20% | [11]; [17] 48% | [12]; at 1.2 µM 7% | [13]; at 1.2 µM 21% | [14]; at 1.2 µM 26%
active: [1]; at 3.7 µM 91% | [1]; at 11.0 µM 99% | [1]; at 33.0 µM 99% | [1]; at 100.0 µM 99% | [2]; at 3.7 µM 89% | [2]; at 11.0 µM 99% | [2]; at 33.0 µM 99% | [2]; at 100.0 µM 99% | [4]; at 3.7 µM 92% | [4]; at 11.0 µM 99% | [4]; at 33.0 µM 99% | [4]; at 100.0 µM 99% | [5]; at 3.7 µM 91% | [5]; at 11.0 µM 98% | [5]; at 33.0 µM 97% | [5]; [18] 99% | [5]; at 50.0 µM 99.5% | [5]; at 100.0 µM 99% | [6]; at 3.7 µM 93% | [6]; at 11.0 µM 99% | [6]; at 33.0 µM 98% | [6]; [18] 100% | [6]; at 50.0 µM 99.7% | [6]; at 100.0 µM 100% | [7]; at 3.7 µM 96% | [7]; at 11.0 µM 99% | [7]; at 33.0 µM 99% | [7]; at 100.0 µM 100% | [8]; [17] 75% | [8]; [18] 100% | [8]; at 50.0 µM 99.5% | [9]; at 3.7 µM 89% | [9]; at 11.0 µM 99% | [9]; at 33.0 µM 100% | [9]; at 100.0 µM 99% | [10]; [18] 99% | [10]; at 50.0 µM 98.9% | [11]; at 3.7 µM 91% | [11]; at 11.0 µM 98% | [11]; at 33.0 µM 99% | [11]; [18] 99% | [11]; at 50.0 µM 99.4% | [11]; at 100.0 µM 99% | [12]; at 3.7 µM 85% | [12]; at 11.0 µM 97% | [12]; at 33.0 µM 99% | [12]; at 100.0 µM 100% | [13]; at 3.7 µM 85% | [13]; at 11.0 µM 99% | [13]; at 33.0 µM 99% | [13]; at 100.0 µM 99% | [14]; at 3.7 µM 91% | [14]; at 11.0 µM 99% | [14]; at 33.0 µM 99% | [14]; at 100.0 µM 99% | [16]; [17] 82% | [16]; [18] 99% | [16]; at 50.0 µM 99.7%
